# In the library only some 8.7% were active in any assay of this set; here they are far more common.
# Vaccinia Venus = vaccinia inhibition (Venus reporter); hit rate 0.46% among 330,000; Vaccinia virus Venus reporter expression, fluorescence; Potency, µM (top dose mostly 36.5 µM), without a hit: at the highest dose activity change, negative = inhibition, usual class: inhibitors; calls by dose curve; tested in A549 cells; note: nearly all actives have a fitted effect of over 30% in size
# Vaccinia mCherry = inhibitors of vaccinia virus infection (mCherry reporter signal); Vaccinia virus mCherry reporter infection, fluorescence; Potency, µM (series often up to 36.5 µM), without a hit: top-dose activity change, negative = inhibition, usual class: inhibitors; hit rate 0.63% among 310,000; AID 720579; calls by dose curve; tested in A549 cells; note: nearly all actives have a fitted effect of over 35% in size
# Pf growth 96h = P. falciparum growth inhibition at 96 hours | hit rate 6.9% among 320,000 | AID 504834 | Potency, µM (series often up to 28.7 µM), for inactives: at the top dose activity change, negative = inhibition, usual class: inhibitors | P. falciparum luciferase reporter growth, 96 h
#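 Parasite growth measured via integrated firefly luciferase reporter in P. falciparum. Infected erythrocytes at 2% hematocrit, 0.05% parasitemia final were treated 96 hours at 37 C under 5% CO2, and luminescence was read.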
# AMA1-RON2 inh = AMA1-RON2 (P. falciparum) interaction inhibition | AID 720542 | Potency, µM (titrated, usually from 58.2 µM), inactives show at the top dose activity change, negative = inhibition, usual class: inhibitors | AlphaScreen AMA1-biotinylated RON2 peptide binding | hit rate 0.2% among 360,000;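 note: 0% = vehicle wells and -100% = peptide control; nearly all actives have a fitted effect of over 45% in size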
#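 AMA1 (3D7) with his tag at 25 nM final met compounds first, then biotinylated RON2 peptide at 25 nM; detection used donor plus acceptor beads, 10 µg/mL apiece, read by AlphaScreen after 30 min at room temperature.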
# Pf growth 48h = P. falciparum growth inhibition at 48 hours (one generation). P. falciparum luciferase growth in erythrocytes, 48 h. Potency, µM (series often up to 28.7 µM), for inactives: at the highest dose activity change, negative = inhibition, hits mostly inhibitors. AID 504832. hit rate 5.9% among 310,000
#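 Luciferase-expressing parasites in RBCs, 2% Hct / 0.1% parasitemia final; RPMI 1640 + 0.5% Albumax; 37 C, 5% CO2, one generation; luminescence read-out, lower signal = inhibition.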
# Starred values were filed as active, the others as inactive; i = inactive; ? = inconclusive; . = no result shown; [ ] = remark or other dose. Unless noted, calls come from the whole dose curve; as a rule, active = well fitted curve in the direction sought with a large enough effect; inconclusive = small, poorly fitted or top-dose-only effect, or another doubt; inactive = no such curve, though single readings can be large; an effect the other way counts as inactive or inconclusive. Unless noted, % is set by controls: 0 for no effect and ±100 for the full control effect; potency is the fitted concentration of half-maximal effect.
SMILES,Vaccinia Venus,Vaccinia mCherry,Pf growth 96h,AMA1-RON2 inh,Pf growth 48h
COc1ccc2nc(N(Cc3cccnc3)C(=O)c3ccco3)sc2c1,-17%,-4%,.,.,.
Cc1ccc(C2(c3ccccc3)NC(=O)N(CC(=O)NC3(C#N)CCCC3)C2=O)cc1C (stereo not given),.,.,?,0%,13µM*
COc1ccccc1NS(=O)(=O)c1cccc(NC(=O)Nc2ccccc2)c1,?,-13%,-5%,4%,-1%
CCn1c(SCc2ccc(F)cc2)nnc1-c1nn(-c2ccccc2)ccc1=O,-10%,.,5.2µM*,3%,?
Cc1ccsc1CNCc1cc(Cl)ccc1O,-25%,-10%,2.9µM*,23%,1.7µM*
Cc1c(CN2CCOc3c(cc(-c4ncc(C(F)(F)F)cc4Cl)cc3OCC3CCCO3)C2)cnn1C (stereo not given),-18%,i,.,.,.
Cc1ccc(Cl)cc1NC(=O)CN1C=NS(=O)(=O)c2ccccc21,-16%,-16%,.,.,.
CC1Cc2ccccc2N1S(=O)(=O)c1cccc(C(=O)N2Cc3ccccc3CC2C(N)=O)c1 (stereo not given),.,.,13µM*,7%,?
CC1(C)CC(=O)C2=C(C1)N(CCN1CCOCC1)C1=C(C(=O)CC(C)(C)C1)C2c1ccc(Cl)cc1,4%[7.34 µM],-3%[7.34 µM],?,-14%,5.2µM*
O=C(CSc1nc2ccc(Nc3nc(N4CCOCC4)nc(N4CCOCC4)n3)cc2s1)Nc1ccccc1Cl,-8%,-9%,2.6µM*,36%,12µM*
CCN(CC)S(=O)(=O)c1cnccc1N1CCN(c2cccc(Cl)c2)CC1,?,-28%,2.9µM*,-1%[11.6 µM],3.3µM*
C[C@@H]1O[C@@H](O[C@@H]2C=C3CC[C@@H]4C(CC[C@]5(C)[C@@H](c6ccc(=O)oc6)CC[C@]45O)[C@@]3(C)CC2)[C@H](O)[C@H](O)[C@H]1O (stereo not given in full),?,32µM*,-7%,20%,-11%
COc1cc([C@@H]2Nc3c(F)cccc3[C@@H]3C=CC[C@@H]32)cc(Br)c1OC,-13%,-4%,.,.,.
CCOC(=O)c1[nH]c2ccccc2c1NC(=O)c1ccc(S(=O)(=O)N2CCCC2)cc1,-3%,?,12µM*,-7%,?
O=C(NC(Cc1ccccc1)c1nc2ccccc2[nH]1)c1cccc([N+](=O)[O-])c1 (stereo not given),-2%,-27%,12µM*,-3%,?
Cc1ccc(CNC(=O)Cn2c(=O)n(-c3ccc(Cl)cc3)c(=O)c3c(C)c(C)sc32)cc1,1%,-8%,.,.,.
C(=C\c1ccnc2ccccc12)/c1ccc(-[n+]2cc[n+](-c3ccc(/C=C/c4ccnc5ccccc45)cc3)cc2)cc1,-3%,-14%,.,.,.
Cc1ccc(C)c(NC(=S)N(CCc2ccncc2)C(C)C)c1,-1%,-2%,21%,-6%,-18%
Cc1ccc(CN2CCN(C3CCN(C(=O)Nc4ccc(C)cc4Cl)CC3)C(=O)C2=O)cc1,-11%,-9%,.,.,.
CCSc1nnc(-c2cccc(S(=O)(=O)N(C)C)c2)n1-c1cc(OC)ccc1OC,.,.,?,-7%,?
COc1ccc(NC(=O)c2ccc(NC(=O)CCS(=O)(=O)c3cccs3)cc2)cc1OC,11%,-9%,.,.,.
O=C(c1ccc([N+](=O)[O-])o1)N1CCc2ccccc21,?,?,?,-14%,?
Oc1cc(-c2ccc(N3CCCCC3)nc2)cc2cccnc12,.,.,2.9µM*,.,4.1µM*
CCc1ccc(N=C2NC(=O)CC(C(=O)Nc3ccc(OC)cc3)S2)cc1 (stereo not given),-2%,0%,.,.,.
CCOC(=O)c1c(C)[nH]c(C)c1C(=O)CSc1nnnn1-c1ccccc1,-11%,-14%,12µM*,-20%,.
SMILES,Vaccinia Venus,Vaccinia mCherry,Pf growth 96h,AMA1-RON2 inh,Pf growth 48h
COc1ccc(NC(=O)c2cc(=O)c3ccccc3o2)cc1Cl,-1%,-2%,-14%,-8%,?
O=C(COc1ccccc1C(=O)Nc1ccccc1)Nc1cccc(Cl)c1,-28%,-7%,.,.,.
CCCCOC(=O)c1ccc(OC(=O)c2sc3ncn(Cc4cccc(F)c4)c(=O)c3c2C)cc1,-8%,-5%,.,.,.
O=C(N/N=C/c1cc(Cl)c(O)c(Cl)c1)c1cc2c(ccc3ccccc32)o1,.,.,?,-17%,12µM*
CC1CCCCN1C(=O)c1ccc2c(c1)N(Cc1ccc(F)cc1)C(=O)c1ccccc1S2(=O)=O (stereo not given),-7%,-11%,.,.,.
CCOC(=O)c1ccccc1NC(=O)Cn1c(=O)n(Cc2nc(-c3ccccc3)no2)c(=O)c2ccccc21,-6%,-14%,.,.,.
Cc1ccc(C(=O)Nc2cc(-c3nc4ncccc4o3)ccc2C)c(C)c1,-2%,-5%,.,.,.
Cc1ccc(-n2c(SCC(=O)Nc3cc(S(=O)(=O)N4CCOCC4)ccc3Cl)nc3ccccc3c2=O)cc1,-15%,i,2.9µM*,-2%,10µM*
CCOc1ccccc1C(=O)Nc1cc(C(=O)NCCc2ccccc2)ccc1Cl,-16%,i,?,-1%,?
COc1ccc(-c2nnc(SCC(=O)NC(C)c3ccccc3)o2)cc1 (stereo not given),-9%,-9%,10µM*,-1%,1%
CC1CCN(C(=O)c2cccc(NC(=O)c3nsc4ccccc34)c2)CC1,-6%,-3%,.,.,.
Cc1c(-c2cccc(Cl)c2)nc2ccccc2c1C(=O)OC/C(O)=C(\C#N)c1nc2ccccc2[nH]1,-4%,i,10µM*,71%,-30%
CC(C)CC(COCc1ccc(F)cc1)N1CCN(C(=O)c2cccc(C(F)(F)F)c2)CCC1=O (stereo not given),-25%,i,13µM*,5%,?
O=C(CSc1nc2ccccc2c(=O)n1-c1ccc(F)c(Cl)c1)Nc1cccc(S(=O)(=O)N2CCOCC2)c1,-9%,10%,4.1µM*,-9%,?
CCOC(=O)c1c(NC(C)=O)sc2c(OCC(O)CN(CC)CC)c(Br)ccc12 (stereo not given),-15%,-12%,7.4µM*,2%,-21%
CC1CN(C)C(C)C/C1=N/Oc1ccccc1[N+](=O)[O-] (stereo not given),-14%,-16%,95%,6%,31%
CCOc1ccc(CCN2C(=S)N([C@@H](CC(C)C)CN3CCCC3CN3C(=S)NC[C@@H]3Cc3ccc(O)cc3)C[C@@H]2Cc2ccc(O)cc2)cc1 (stereo not given in full),10µM*,?,.,11%,.
Cc1ccc(S(=O)(=O)Oc2ccccc2/C=N/N=C(N)N)cc1,-15%,?,?,-12%,?
O=C(Nc1ccccc1CC[N+](=O)[O-])N1CCN(c2ccccc2)CC1,-1%,-4%,12µM*,-23%,10µM*
CCCCCCCCCCN(CCCCCCCCCC)c1ccc(/C=C/c2ccnc3ccccc23)cc1,11%,24%,.,.,.
CCc1ccccc1NC(=O)C1CCN(S(=O)(=O)c2ccc(N3CCCC3=O)cc2)CC1,-6%,-11%,.,13%,.
Cc1cccc(OCc2nc3c4c(ncn3n2)-c2ccccc2CC42CCCC2)c1,-11%,i,?,1%,-7%
Nc1ccc(N2CCOCC2)c2nonc12,-14%,-8%,12µM*,3%,1%
O=C(O)CCC(=O)N1CCc2cc(S(=O)(=O)N3CCN(c4ccc(F)cc4)CC3)ccc21,-17%,i,15µM*,14%,.

# High-throughput results as filed in PubChem BioAssay.
